Measured values reported in PubChem BioAssay (NCATS).
Values joined by “and” are separate entries in the source; they are usually repeats but may differ in a detail not shown here. Equal values may be shown once. Records with an inconclusive call do not appear. More than one record can exist for a structure, and the calls need not agree. Active and inactive are the calls of the source. Unless noted, the call rests on the fitted dose curve; in most records, active means well fitted curve in the direction sought with a large enough effect; inconclusive means small, poorly fitted or top-dose-only effect, or another doubt; inactive means no such curve, though single readings can be large; an effect the other way counts as inactive or inconclusive.

Assays:
[1] = biological target: Glucocorticoid receptor (Homo sapiens) (UniProt P04150); assay: qHTS assay for small molecule agonists of glucocorticoid receptor signaling (AID 588532; active means well fitted curve in the direction sought with a large enough effect in the signal ratio, with a control signal flat; the % refers to the signal ratio;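 further: 100% = dexamethasone at 0.1 µM and 0% = DMSO only wells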); settings: HeLa MMTV-bla, beta-lactamase ratio, agonist, 18 h; activation: stronger effect = higher value, percent of dexamethasone control, DMSO zero
Method in brief: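 Using MMTV-bla HeLa cells in medium with 1% stripped FBS and 25 mM HEPES, compounds were titrated and incubated overnight-length (18 h). Beta-lactamase cleavage of CCF4 was quantified by dual-emission fluorescence.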

[2] = biological target: Glucocorticoid receptor (Homo sapiens) (UniProt P04150); assay: qHTS assay for small molecule antagonists of glucocorticoid receptor signaling (AID 588533; active means well fitted inhibition curve with a large enough effect in the signal ratio, with a control signal flat, not every such curve was filed as active; the % refers to the signal ratio;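 further: cells stimulated with 2 nM dexamethasone as agonist; potency means the concentration at half of the fitted maximal effect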)
Method in brief: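 Antagonist-mode qHTS: compound titrations added to GRE-bla HeLa cells, then dexamethasone 2 nM final; 18 h, 37 C. CCF4 FRET fluorescence normalized to dexamethasone and DMSO; IC50 from Hill fit.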

[3] = biological target: Peroxisome proliferator-activated receptor delta (Homo sapiens) (UniProt Q03181); assay: qHTS assay for small molecule agonists of peroxisome proliferator-activated receptor delta signaling (AID 588534; calls by dose curve;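 further: 0% = DMSO basal wells and 100% = positive control agonist at 10 µM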)
Method in brief: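 Reporter cells were plated and held 5 hrs at 37 C before compounds were added. After 18 hrs at 37 C, CCF4 dye was loaded for 2 hrs at RT and fluorescence measured.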

[4] = biological target: Peroxisome proliferator-activated receptor gamma (Homo sapiens) (UniProt P37231); assay: qHTS assay for small molecule antagonists of peroxisome proliferator-activated receptor gamma signaling (AID 588537; active means well fitted inhibition curve with a large enough effect in the signal ratio, with a control signal flat, not every such curve was filed as active; the % refers to the signal ratio; further: potency means the concentration at half of the fitted maximal effect)
Method in brief: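 Inhibitors of agonist-stimulated UAS-bla reporter activity were sought in HEK293 cells; rosiglitazone (50 nM) defined full signal and DMSO baseline. Curves fitted to Hill model gave IC50 and efficacy.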

[5] = biological target: Vitamin D3 receptor (Homo sapiens) (UniProt P11473); assay: qHTS assay for small molecule antagonists of vitamin D receptor signaling (AID 588541; calls by dose curve; further: potency means the concentration at half of the fitted maximal effect)
Method in brief: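 Antagonist-mode beta-lactamase reporter assay: HEK293T VDR-UAS-bla cells were exposed to titrated compound alongside 1-alpha,25-dihydroxyvitamin D3 at 3 nM final for 16 h. Values were normalized to the 50 nM agonist control and DMSO basal, with IC50 and efficacy from Hill equation fits.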

[6] = biological target: Voltage-gated inwardly rectifying potassium channel KCNH2 (Homo sapiens) (UniProt Q12809); assay: qHTS Assay for Small Molecule Inhibitors of the Human hERG Channel Activity (AID 588834);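 further: potency means the concentration at half of the fitted maximal effect; lower thallium flux fluorescence means stronger hERG block; nearly all actives have a fitted effect of over 50% in size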
Method in brief: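 Kinetic FDSS fluorescence; U2OS + hERG BacMam (~100 virus particles/cell); FluxOR Tl+ flux; ~10 min cpd; AC50 (Hill).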

[7] = qHTS assay for small molecule agonists of the antioxidant response element (ARE) signaling pathway (AID 651741; active means well fitted activation curve with a large enough effect in the signal ratio; the % refers to the signal ratio; further: potency means the concentration at half of the fitted maximal effect)
Method in brief: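 Seeding 2,000 ARE-bla HepG2 cells per well preceded a 5 h incubation at 37 C/5% CO2 and a 16 h compound exposure at 37 C. Beta-lactamase reporter activity was then quantified by fluorescence after 2 h with LiveBLAzer B/G FRET substrate.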

[8] = qHTS assay for small molecule activators of the nuclear factor-kappa B (NF-kB) signaling pathway (AID 651749; active means well fitted activation curve with a large enough effect in the signal ratio; the % refers to the signal ratio; further: series mostly up to about 77 µM; % of control where 0% means no effect); settings: NF-kB-bla ME-180 cells, beta-lactamase FRET ratio, 16 h; activation: stronger effect = higher value
Method in brief: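 Stably transfected ME-180 line; NF-kB response element upstream of beta-lactamase. Treatment: compound or DMSO, 16 hr. Detection: fluorescent FRET substrate.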

[9] = qHTS assay for small molecule disruptors of the mitochondrial membrane potential - 1 hr assay (AID 651754; calls by dose curve; further: potency means the concentration at half of the fitted maximal effect; nearly all actives have a fitted effect of over 35% in size)
Method in brief: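 Steps: seed HepG2 cells and let attach overnight; pin-transfer compound or vehicle; incubate 1 hr at 37C; add Mito-MPS dye for 30 min; read two-channel fluorescence for monomer and aggregate forms.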

[10] = qHTS assay for small molecule disruptors of the mitochondrial membrane potential - 5 hr assay (AID 651755; calls by dose curve; further: potency means the concentration at half of the fitted maximal effect; nearly all actives have a fitted effect of over 40% in size)
Method in brief: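 HepG2, 2,000 cells/well, overnight attach; cpd or DMSO 5 hr, 37C/5% CO2; Mito-MPS 30 min 37C; fluor 490/535 + 540/590 nm.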

[11] = biological target: Tumor necrosis factor (Homo sapiens) (UniProt P01375); assay: qHTS assay to identify small molecules that stimulate Tumor Necrosis Factor-alpha (TNF-alpha) secretion (AID 651757; active means well fitted curve in the direction sought with a large enough effect in the signal ratio; the % refers to the signal ratio; further: 0% is about no effect)
Method in brief: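 Secreted TNF-alpha from compound-treated THP-1 cells (17 hrs, 37 C) was quantified with a homogeneous time-resolved fluorescence antibody assay.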

[12] = qHTS assay for environmental chemicals that activate the Aryl hydrocarbon Receptor (AhR) signaling pathway (AID 651777); settings: 1A2-DRE human hepatoma cells, luciferase, 24 h; activation: stronger effect = higher value; further: % of control where 0% means no effect; nearly all actives have a fitted effect of over 15% in size
Method in brief: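 Human hepatoma 1A2-DRE cells, stably carrying a dioxin response element and CYP1A2 promoter driving luciferase, were exposed to compounds for 24 hr at 37 C and 5% CO2. Luciferase signal was then read after 30 min One-Glo at room temperature.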

[13] = biological target: Peroxisome proliferator-activated receptor alpha (Homo sapiens) (UniProt Q07869); assay: qHTS assay for small molecule agonists of the peroxisome proliferator-activated receptor alpha (PPARalpha) signaling pathway (AID 651778); settings: PathHunter PPARalpha complementation, chemiluminescence, 6 h; max response: stronger effect = higher value; further: % of control where 0% means no effect
Method in brief: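 Chemiluminescence from complemented enzyme reported PPARalpha activation in cells after 6 hr of compound treatment at 37 C. The detection reagent was incubated for 60 min at room temperature, and compounds were scored as agonists.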

[14] = biological target: Nuclear receptor ROR-gamma (Homo sapiens) (UniProt P51449); assay: qHTS assay for small molecule antagonists of the retinoid-related orphan receptor gamma (ROR-gamma) signaling pathway (AID 651802); further: potency means the concentration at half of the fitted maximal effect; nearly all actives have a fitted effect of over 60% in size
Method in brief: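 Antagonism is scored as a fall in luminescence from a RORE-luciferase reporter in CHO cells expressing ROR under a TET-inducible promoter, measured 16hr after doxycycline induction in the presence of compound.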

[15] = qHTS assay for small molecule agonists of the antioxidant response element (ARE) signaling pathway measured by Nrf2-dependant transcriptional activity (AID 720636; active means well fitted curve in the direction sought with a large enough effect in the repeat runs; an effect the other way counts as inactive or inconclusive; further: % of control where 0% means no effect)
Method in brief: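 ARE-luc HepG2 cells carrying an Nrf2-responsive luciferase reporter were plated in medium with 1% dialyzed FBS, left 6 hr at 37 C to attach, then exposed to compound for 16 hr. Luciferase luminescence was read after ONE-Glo addition.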

[16] = qHTS assay for small molecule antagonists of the retinoid-related orphan receptor gamma (ROR-gamma) signaling pathway - cell viability counter screen (AID 720652; active means well fitted curve in the direction sought with a large enough effect in the repeat runs; an effect the other way counts as inactive or inconclusive;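 further: potency means the concentration at half of the fitted maximal effect; compound exposure lasted 16 hr before ATP read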)
Method in brief: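 Cytotoxicity is quantified via intracellular ATP (CellTiter-Glo luminescence) in doxycycline-induced CHO ROR response element-luciferase reporter cells treated with compound for 16 hr at 37 C, 5% CO2.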

[17] = qHTS assay for small molecule agonists of the antioxidant response element (ARE) signaling pathway measured by Nrf2-dependant transcriptional activity - cell viability counter screen (AID 720653; active means well fitted curve in the direction sought with a large enough effect in the repeat runs; an effect the other way counts as inactive or inconclusive; further: potency means the concentration at half of the fitted maximal effect; on max response: on the % scale 0 is the no-effect control and ±100 the full control effect); settings: ARE-bla HepG2 viability, CellTiter-Glo ATP luminescence, 16 h; max response: stronger effect = lower value
Method in brief: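 Cytotoxicity counter screen: intracellular ATP quantified by CellTiter-Glo luminescence in the same ARE-bla HepG2 plates, after 16 h compound exposure and a 2 h beta-lactamase substrate step.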

[18] = qHTS assay for cell viability of HEK293 cells (AID 743288); settings: ATP luminescence (CellTiter-Glo), 18 h; max response: stronger effect = lower value; further: on the % scale 0 is the no-effect control and ±100 the full control effect; nearly all actives have a fitted effect of over 50% in size
Method in brief: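 Total intracellular ATP, measured with a luciferase-coupled reagent, indicates the number of viable HEK293 cells. Exposure to test chemicals lasts 18 h at 37 C in 1,536-well format at 2,000 cells/well.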

[19] = qHTS assay for cell viability of the p53RE-bla HCT-116 cell line (AID 743292); further: nearly all actives have a fitted effect of over 55% in size; further: potency means the concentration at half of the fitted maximal effect
Method in brief: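 CellSensor p53RE-bla HCT-116 cells, 4,000/well, preincubated 5 h at 37 C, then exposed to compounds in DMSO for 16 h at 37 C. Viability read as CellTiter-Glo luminescence (intracellular ATP) after 30 min at room temperature.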

Chain of Peroxisome proliferator-activated receptor alpha (Homo sapiens) (Q07869 whole entry, looked up): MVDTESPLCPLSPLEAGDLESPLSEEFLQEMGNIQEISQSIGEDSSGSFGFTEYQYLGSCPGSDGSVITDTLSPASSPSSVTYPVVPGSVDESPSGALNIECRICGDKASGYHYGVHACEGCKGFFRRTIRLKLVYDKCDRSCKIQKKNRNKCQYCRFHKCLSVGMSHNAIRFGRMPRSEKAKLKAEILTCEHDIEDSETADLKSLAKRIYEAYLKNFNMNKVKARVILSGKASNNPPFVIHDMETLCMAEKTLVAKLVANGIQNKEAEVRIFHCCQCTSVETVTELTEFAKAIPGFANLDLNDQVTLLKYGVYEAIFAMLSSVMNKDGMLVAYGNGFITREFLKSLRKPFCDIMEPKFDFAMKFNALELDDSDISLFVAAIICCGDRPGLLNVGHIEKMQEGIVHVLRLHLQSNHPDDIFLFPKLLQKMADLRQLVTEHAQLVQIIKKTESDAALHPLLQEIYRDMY
Chain of Glucocorticoid receptor (Homo sapiens) (P04150 whole entry, looked up): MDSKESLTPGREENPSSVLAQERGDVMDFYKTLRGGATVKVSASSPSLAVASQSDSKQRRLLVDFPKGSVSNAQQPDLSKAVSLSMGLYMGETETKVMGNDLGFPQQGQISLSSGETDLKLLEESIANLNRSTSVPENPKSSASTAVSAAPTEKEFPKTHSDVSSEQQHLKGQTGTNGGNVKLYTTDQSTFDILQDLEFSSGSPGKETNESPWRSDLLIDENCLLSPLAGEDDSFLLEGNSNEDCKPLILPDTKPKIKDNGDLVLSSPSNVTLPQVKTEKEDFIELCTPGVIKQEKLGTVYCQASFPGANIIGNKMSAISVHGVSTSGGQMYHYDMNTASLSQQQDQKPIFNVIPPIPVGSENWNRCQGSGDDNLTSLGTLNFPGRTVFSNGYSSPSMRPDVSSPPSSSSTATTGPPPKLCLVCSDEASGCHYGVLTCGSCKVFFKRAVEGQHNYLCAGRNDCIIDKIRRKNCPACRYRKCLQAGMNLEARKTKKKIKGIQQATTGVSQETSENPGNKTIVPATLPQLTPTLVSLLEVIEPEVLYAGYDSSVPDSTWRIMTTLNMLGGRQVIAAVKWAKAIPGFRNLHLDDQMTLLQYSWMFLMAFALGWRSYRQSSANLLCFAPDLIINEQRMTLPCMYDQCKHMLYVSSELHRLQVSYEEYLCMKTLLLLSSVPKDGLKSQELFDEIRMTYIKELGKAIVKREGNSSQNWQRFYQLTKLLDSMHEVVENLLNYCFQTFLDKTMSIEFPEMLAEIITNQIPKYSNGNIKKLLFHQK
Chain of Peroxisome proliferator-activated receptor delta (Homo sapiens) (Q03181 whole entry, looked up): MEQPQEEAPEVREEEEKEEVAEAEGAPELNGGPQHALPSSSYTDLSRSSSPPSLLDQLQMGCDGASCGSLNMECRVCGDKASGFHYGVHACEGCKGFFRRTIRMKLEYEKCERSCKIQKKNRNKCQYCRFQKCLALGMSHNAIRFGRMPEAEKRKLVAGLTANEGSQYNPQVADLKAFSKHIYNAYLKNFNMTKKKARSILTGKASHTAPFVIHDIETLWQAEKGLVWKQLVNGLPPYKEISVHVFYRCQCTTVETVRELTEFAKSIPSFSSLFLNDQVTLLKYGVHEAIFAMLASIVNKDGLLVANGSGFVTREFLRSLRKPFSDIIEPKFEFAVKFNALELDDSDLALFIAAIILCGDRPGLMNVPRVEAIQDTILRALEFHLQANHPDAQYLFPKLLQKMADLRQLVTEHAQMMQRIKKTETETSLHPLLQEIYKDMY
Chain of Vitamin D3 receptor (Homo sapiens) (P11473 whole entry, looked up): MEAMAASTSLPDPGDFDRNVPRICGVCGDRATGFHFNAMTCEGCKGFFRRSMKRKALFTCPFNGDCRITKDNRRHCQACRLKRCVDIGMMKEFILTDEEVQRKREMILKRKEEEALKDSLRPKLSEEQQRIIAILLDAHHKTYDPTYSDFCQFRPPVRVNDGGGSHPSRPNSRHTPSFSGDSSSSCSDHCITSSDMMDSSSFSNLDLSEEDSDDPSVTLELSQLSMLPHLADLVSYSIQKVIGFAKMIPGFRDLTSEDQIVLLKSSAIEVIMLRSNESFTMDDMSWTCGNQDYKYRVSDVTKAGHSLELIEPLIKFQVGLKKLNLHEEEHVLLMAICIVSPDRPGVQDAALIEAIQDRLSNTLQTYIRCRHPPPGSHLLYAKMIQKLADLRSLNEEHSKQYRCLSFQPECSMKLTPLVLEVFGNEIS
Chain of Voltage-gated inwardly rectifying potassium channel KCNH2 (Homo sapiens) (Q12809 whole entry, looked up): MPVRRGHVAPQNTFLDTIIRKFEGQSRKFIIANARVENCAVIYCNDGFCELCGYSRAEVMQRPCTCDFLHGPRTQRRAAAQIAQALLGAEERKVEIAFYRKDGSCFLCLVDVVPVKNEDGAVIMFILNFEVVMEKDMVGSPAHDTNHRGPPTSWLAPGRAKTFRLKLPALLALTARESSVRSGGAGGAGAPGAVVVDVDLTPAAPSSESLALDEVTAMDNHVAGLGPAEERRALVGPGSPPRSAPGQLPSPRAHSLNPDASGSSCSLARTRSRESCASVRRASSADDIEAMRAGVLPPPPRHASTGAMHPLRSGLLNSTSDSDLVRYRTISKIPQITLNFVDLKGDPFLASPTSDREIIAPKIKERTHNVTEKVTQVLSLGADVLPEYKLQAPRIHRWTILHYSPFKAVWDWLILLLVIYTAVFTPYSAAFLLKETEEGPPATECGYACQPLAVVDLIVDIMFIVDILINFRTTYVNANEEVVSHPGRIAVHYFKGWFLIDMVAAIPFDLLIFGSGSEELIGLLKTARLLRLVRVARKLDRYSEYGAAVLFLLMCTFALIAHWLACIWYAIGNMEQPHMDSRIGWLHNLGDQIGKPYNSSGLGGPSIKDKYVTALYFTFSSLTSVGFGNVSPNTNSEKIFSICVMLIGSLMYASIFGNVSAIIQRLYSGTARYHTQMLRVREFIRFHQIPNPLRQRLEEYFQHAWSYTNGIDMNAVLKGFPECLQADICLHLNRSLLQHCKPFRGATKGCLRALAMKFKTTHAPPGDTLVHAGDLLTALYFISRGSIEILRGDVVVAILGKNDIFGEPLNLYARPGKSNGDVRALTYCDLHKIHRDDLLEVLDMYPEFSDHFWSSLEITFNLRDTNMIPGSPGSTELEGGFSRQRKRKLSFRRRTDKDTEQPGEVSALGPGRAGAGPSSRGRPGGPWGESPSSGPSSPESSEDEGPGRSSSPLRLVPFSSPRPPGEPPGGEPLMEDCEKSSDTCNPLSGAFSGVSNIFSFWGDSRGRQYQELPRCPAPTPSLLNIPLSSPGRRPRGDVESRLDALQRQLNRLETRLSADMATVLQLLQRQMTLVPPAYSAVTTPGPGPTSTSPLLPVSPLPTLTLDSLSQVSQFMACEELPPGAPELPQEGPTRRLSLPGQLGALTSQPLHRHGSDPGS
Chain of Tumor necrosis factor (Homo sapiens) (P01375 whole entry, looked up): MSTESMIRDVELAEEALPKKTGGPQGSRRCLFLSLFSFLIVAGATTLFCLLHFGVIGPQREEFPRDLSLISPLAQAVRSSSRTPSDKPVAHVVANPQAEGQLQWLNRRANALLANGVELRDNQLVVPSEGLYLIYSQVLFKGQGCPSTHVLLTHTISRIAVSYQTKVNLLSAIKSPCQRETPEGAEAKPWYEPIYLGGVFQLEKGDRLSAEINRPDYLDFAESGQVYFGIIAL
Chain of Nuclear receptor ROR-gamma (Homo sapiens) (P51449 whole entry, looked up): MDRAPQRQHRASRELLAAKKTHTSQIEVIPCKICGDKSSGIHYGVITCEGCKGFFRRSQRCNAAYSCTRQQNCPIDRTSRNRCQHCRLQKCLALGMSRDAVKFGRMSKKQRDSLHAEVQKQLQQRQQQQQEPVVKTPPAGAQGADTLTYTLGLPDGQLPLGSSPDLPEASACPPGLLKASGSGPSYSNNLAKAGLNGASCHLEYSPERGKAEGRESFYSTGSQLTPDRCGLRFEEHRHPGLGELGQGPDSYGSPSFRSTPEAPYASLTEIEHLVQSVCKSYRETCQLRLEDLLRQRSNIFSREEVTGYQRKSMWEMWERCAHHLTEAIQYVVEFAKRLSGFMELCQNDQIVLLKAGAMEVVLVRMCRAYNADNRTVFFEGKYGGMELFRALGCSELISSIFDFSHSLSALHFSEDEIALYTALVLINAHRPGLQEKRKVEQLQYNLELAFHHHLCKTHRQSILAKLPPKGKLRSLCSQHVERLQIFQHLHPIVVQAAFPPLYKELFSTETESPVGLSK
Chain of Peroxisome proliferator-activated receptor gamma (Homo sapiens) (P37231 whole entry, looked up): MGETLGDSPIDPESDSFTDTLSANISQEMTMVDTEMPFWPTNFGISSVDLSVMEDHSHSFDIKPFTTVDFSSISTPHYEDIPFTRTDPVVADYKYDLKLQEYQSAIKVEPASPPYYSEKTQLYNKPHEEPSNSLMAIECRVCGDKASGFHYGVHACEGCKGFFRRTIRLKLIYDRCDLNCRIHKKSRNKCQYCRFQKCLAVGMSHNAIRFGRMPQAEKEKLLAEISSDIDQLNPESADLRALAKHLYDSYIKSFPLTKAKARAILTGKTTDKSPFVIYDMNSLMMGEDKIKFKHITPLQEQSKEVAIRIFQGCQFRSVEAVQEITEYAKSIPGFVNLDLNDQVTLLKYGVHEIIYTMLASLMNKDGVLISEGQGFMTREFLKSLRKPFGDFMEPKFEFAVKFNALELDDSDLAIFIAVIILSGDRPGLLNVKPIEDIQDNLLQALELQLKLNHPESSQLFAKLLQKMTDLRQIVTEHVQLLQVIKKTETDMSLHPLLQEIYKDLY

O=C1C2(Cl)C3(Cl)C4(Cl)C(Cl)(Cl)C5(Cl)C3(Cl)C1(Cl)C5(Cl)C24Cl (stereo not given)
activation [1]: -3.98% (inactive) and -15.4% (inactive)
Potency [2]: 39.8 µM (active)
outcome [3]: inactive
Potency [4]: 44.7 µM (active) and inactive
Potency [5]: 39.8 µM (active) and inactive
Potency [6]: 17.8 µM (active) and 28.2 µM (active)
Potency [7]: 66.8 µM (active)
activation [8]: 4.98% (inactive)
Potency [9]: 3.35 µM (active) and 10.6 µM (active)
Potency [10]: 4.22 µM (active) and 9.44 µM (active)
Potency [11]: inactive
activation [12]: 0.0088% (inactive) and 4.7% (inactive)
max response [13]: 6.14% (inactive) and 11.6% (inactive) and 6.69% (inactive)
Potency [14]: 9.44 µM (active) and 10.6 µM (active)
Potency [15]: inactive
Potency [16]: 26.6 µM (active) and 29.8 µM (active)
Potency [17]: 50.1 µM (active)
max response [17]: 5.47% (inactive)
max response [18]: -22.6% (inactive) and -16.2% (inactive)
Potency [19]: 70.8 µM (active) and inactive
